The source made the active and inactive calls. The calls were made as follows: active = hit-call score of the fitted dose curve at least 0.9, where 1 is the maximum; inactive = score below 0.9.

This experiment can be described thus: CCTE_Harrill_HTTr_Apoptosis_MCF7: CCTE's 6-hour Apoptosis Assessment for the High-Throughput Transcriptomics (HTTr) Platform, in MCF-7 cells cultured in DMEM + 10% fetal bovine serum, Harrill Lab (AID 2284011). The essentials: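 MCF-7 (DMEM + 10% FBS), 384-well; 8-pt dilution series, 6 h chemical exposure; caspase-3/7 activation via CellEvent Caspase 3/7 Green, HCI; bidirectional fit vs DMSO.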
Take `CN=C=S`: the outcome was inactive. The same measure for `N#Cc1c(Cl)cccc1Cl`: “inactive”. Regarding `COP(=S)(OC)Oc1ccc([N+](=O)[O-])c(C)c1`, the outcome was inactive. As for `CCC(C)n1c(=O)[nH]c(C)c(Br)c1=O` (stereo unspecified), the entry is “inactive”; as for `CCCCC(C#N)(Cn1cncn1)c1ccc(Cl)cc1` (stereo unspecified), “inactive”.

For `Cc1cc(C)nc(Nc2ccccc2)n1`, the outcome was inactive. As for `COCC(C)N(C(=O)CCl)c1c(C)csc1C` (stereo unspecified), the entry is “inactive”; as for `CNC(=O)N(C)c1nnc(C(C)(C)C)s1`, “inactive”; as for `C=CCOC(=O)C(C)(C)OC(=O)c1cc(-n2c(=O)cc(C(F)(F)F)n(C)c2=O)ccc1Cl`, “inactive”. As for `O=c1n(Cl)c(=O)n(Cl)c(=O)n1Cl`, the entry is “inactive”; as for `COC(=O)c1c(C(F)F)nc(C(F)(F)F)c(C2=NCCS2)c1CC(C)C`, “inactive”; as for `COC(=O)NC(=S)Nc1ccccc1NC(=S)NC(=O)OC`, “inactive”.

With `CS(=O)(=O)c1cc(C(F)(F)F)ccc1C(=O)c1cnoc1C1CC1`, the result was inactive. As for `CCOc1nc(C(Cl)(Cl)Cl)ns1`, the entry is “inactive”; as for `O=C(O)c1c(Cl)ccc2cc(Cl)cnc12`, “inactive”; as for `CCSC(=O)N1CCCCCC1`, “inactive”. As for `CSC(=O)c1c(C(F)F)nc(C(F)(F)F)c(C(=O)SC)c1CC(C)C`, the entry is “inactive”; as for `COCc1cnc(C2=NC(C)(C(C)C)C(=O)N2)c(C(=O)O)c1` (stereo unspecified), “inactive”; as for `CC(C)NC(=O)N1CC(=O)N(c2cc(Cl)cc(Cl)c2)C1=O`, “inactive”. Turning to `CC(C)Oc1cccc(NC(=O)c2ccccc2C(F)(F)F)c1`, the outcome was inactive. As for `COc1cc(OC)nc(NC(=O)NS(=O)(=O)c2ncccc2OCC(F)(F)F)n1`, the entry is “inactive”. As for `O=P(O)(O)CCCl`, the entry is “inactive”; as for `CCNC(=O)NC(=O)C(C#N)=NOC`, “inactive”. As for `COC(=O)NS(=O)(=O)c1ccc(N)cc1`, the entry is “inactive”; as for `CC(C)Nc1nc(Cl)nc(NC(C)C)n1`, “inactive”.

In the case of `CCN(CC)C(=O)C(C)Oc1cccc2ccccc12` (stereo unspecified), the result was inactive.

For `CCN(CC)c1nc(C)cc(OP(=S)(OC)OC)n1`, the result was inactive.

Turning to `CS(=O)(=O)c1ccc(C(=O)C2C(=O)CCCC2=O)c([N+](=O)[O-])c1`, the outcome was inactive. The same measure for `Cc1cnc(C2=NC(C)(C(C)C)C(=O)N2)c(C(=O)O)c1` (stereo unspecified): “inactive”; for `CC1(C)CON(Cc2ccccc2Cl)C1=O`: “inactive”.

For the compound `O=C1C2CC=CCC2C(=O)N1SC(Cl)(Cl)Cl` (stereo unspecified), the outcome was inactive. As for `Clc1cccc(C(Cl)(Cl)Cl)n1`, the entry is “inactive”; as for `CCCCOCN(C(=O)CCl)c1c(CC)cccc1CC`, “inactive”. Consider `COc1cc(Cl)c(OC)cc1Cl`, for which the outcome was inactive. For `Nc1c(Cl)c(Cl)nc(C(=O)O)c1Cl`, the result was inactive.

In the case of `Nc1cnn(-c2ccccc2)c(=O)c1Cl`, the outcome was inactive.

The record behind these values is PubChem BioAssay (EPA / NIEHS).
